The source of these data is PubChem BioAssay.

Assay [1] in a line: antimalarial activity against Dd2 strain (AID 2302;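 active = growth inhibition above 50% at the single 2 µM test dose, taken to imply half-maximal potency below 2 µM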;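 note: 0% = DMSO untreated growth and 100% = chloroquine plus artemisinin killed control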). To be noted: P. falciparum Dd2 in RBCs, LDH growth readout, 72 h; at 2 µM; stronger effect = higher value.
A short description of assay [2]: human hepatoma cell viability loss – ATP luminescence, cytotoxicity control for P. falciparum antimalarial project, primary screen (AID 2303;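 active = inhibition above 50%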;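 note: 0% = DMSO wells and 100% = digitonin-killed cells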). To be noted: HepG2 viability, 24-48 h, at 10 µM, stronger effect = higher value.
In assay [3] the target is L-lactate dehydrogenase (Plasmodium falciparum (isolate CDC / Honduras)) (UniProt Q27743). As to the kind of experiment: PfLDH activity inhibition – cell lysate, 3D7 strain, counter-screen for P. falciparum growth inhibition project (AID 2304).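 Note: 0% = vehicle and 100% = reference inhibitor.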 As to conditions: P. falciparum 3D7 crude extract, LDH APAD/NBT absorbance; at 2 µM; stronger effect = higher value.
Assay [4] in a line: inhibition of 3D7 malaria parasite growth – strain 3D7 (AID 2306).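 Note: 0% = DMSO wells and 100% = chloroquine plus artemisinin control wells.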 To be noted: P. falciparum 3D7 erythrocytic growth, LDH absorbance, 72 h; at 2 µM; stronger effect = higher value.
In assay [5] the target is Calcium-dependent protein kinase 1 (Plasmodium falciparum (isolate 3D7)) (UniProt P62344). As to the kind of experiment: PfCDPK1 kinase inhibitors, biochemical, TCAMS library (AID 1159585; cut-off not given, nearly all actives have IC50 up to about 0.98 µM;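 note: inhibitors leave more ATP so luminescence rises with inhibition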). As to conditions: recombinant PfCDPK1, Kinase-Glo ATP depletion luminescence. In general terms: Kinase-Glo measures the ATP left after a reaction by luminescence.
In assay [6] the target is Plasmodium falciparum protein kinase 6 (PK6, PF3D7_1337100) (UniProt Q8IDW1). As to the kind of experiment: PfPK6 kinase inhibitors, biochemical, TCAMS library (AID 1159586). To be noted: recombinant PfPK6, Kinase-Glo ATP depletion luminescence.
In assay [7] the target is Protein kinase 7 (PK7), Plasmodium falciparum 3D7 (PF3D7_0213400) (UniProt Q7YTF7). Description: inhibition of Plasmodium PK7 catalytic activity – biochemical, TCAMS antimalarial set, Kinase-Glo luminescence (AID 1159587). As to conditions: recombinant PfPK7, Kinase-Glo ATP depletion luminescence.
For assay [8], the target named is Calcium-dependent protein kinase 4 (Plasmodium falciparum (isolate 3D7)) (UniProt Q8IBS5). Description: PfCDPK4 kinase inhibitors, biochemical, TCAMS library (AID 1159588; cut-off not given, nearly all actives have IC50 up to about 0.91 µM). As to conditions: recombinant PfCDPK4, Kinase-Glo ATP depletion luminescence.

The structures appear in SMILES notation. Values without a mark were called inactive. For some assays here: Measured potencies and affinities stand elsewhere. Active and inactive are the calls of the source. Unless noted, the rule behind the calls is not given here.

Calcium-dependent protein kinase 1 (Plasmodium falciparum (isolate 3D7)), sequence (P62344 whole entry, looked up): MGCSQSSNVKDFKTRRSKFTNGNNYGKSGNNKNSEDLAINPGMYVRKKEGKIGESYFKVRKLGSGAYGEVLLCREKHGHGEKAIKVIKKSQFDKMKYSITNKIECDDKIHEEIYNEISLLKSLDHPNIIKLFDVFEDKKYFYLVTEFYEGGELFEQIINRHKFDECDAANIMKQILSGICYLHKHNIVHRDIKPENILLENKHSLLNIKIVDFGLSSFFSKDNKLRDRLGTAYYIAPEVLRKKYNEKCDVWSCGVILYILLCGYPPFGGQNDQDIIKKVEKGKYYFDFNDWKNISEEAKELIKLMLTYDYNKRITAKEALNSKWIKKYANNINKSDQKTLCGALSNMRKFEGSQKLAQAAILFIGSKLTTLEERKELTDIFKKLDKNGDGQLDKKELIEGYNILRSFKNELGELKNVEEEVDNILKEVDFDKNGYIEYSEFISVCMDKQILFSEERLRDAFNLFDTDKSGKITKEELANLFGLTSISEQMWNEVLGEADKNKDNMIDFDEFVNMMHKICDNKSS
Plasmodium falciparum protein kinase 6 (PK6, PF3D7_1337100), sequence (Q8IDW1 1-305): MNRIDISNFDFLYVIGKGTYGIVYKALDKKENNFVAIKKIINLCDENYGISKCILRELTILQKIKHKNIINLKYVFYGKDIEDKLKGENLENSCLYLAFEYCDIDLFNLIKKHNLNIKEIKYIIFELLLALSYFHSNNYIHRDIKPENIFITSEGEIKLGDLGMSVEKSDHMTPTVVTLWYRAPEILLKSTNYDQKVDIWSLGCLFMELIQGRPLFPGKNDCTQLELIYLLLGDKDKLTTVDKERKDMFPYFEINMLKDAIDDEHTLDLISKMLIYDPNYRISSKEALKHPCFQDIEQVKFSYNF
Calcium-dependent protein kinase 4 (Plasmodium falciparum (isolate 3D7)), sequence (Q8IBS5 whole entry, looked up): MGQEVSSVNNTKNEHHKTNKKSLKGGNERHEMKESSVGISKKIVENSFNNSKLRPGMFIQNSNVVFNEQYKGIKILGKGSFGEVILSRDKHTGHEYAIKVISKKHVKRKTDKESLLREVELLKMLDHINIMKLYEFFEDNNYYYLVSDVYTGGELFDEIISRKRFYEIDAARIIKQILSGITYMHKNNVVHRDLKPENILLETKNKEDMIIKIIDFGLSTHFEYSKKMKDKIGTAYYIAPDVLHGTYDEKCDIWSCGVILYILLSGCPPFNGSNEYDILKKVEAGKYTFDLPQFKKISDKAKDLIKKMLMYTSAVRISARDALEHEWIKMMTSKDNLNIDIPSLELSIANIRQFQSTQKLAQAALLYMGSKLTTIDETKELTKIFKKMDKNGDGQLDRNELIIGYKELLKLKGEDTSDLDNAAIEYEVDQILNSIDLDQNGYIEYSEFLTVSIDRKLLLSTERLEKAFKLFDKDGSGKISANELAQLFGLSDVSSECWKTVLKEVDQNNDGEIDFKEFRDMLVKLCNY
L-lactate dehydrogenase (Plasmodium falciparum (isolate CDC / Honduras)), sequence (Q27743 whole entry, looked up): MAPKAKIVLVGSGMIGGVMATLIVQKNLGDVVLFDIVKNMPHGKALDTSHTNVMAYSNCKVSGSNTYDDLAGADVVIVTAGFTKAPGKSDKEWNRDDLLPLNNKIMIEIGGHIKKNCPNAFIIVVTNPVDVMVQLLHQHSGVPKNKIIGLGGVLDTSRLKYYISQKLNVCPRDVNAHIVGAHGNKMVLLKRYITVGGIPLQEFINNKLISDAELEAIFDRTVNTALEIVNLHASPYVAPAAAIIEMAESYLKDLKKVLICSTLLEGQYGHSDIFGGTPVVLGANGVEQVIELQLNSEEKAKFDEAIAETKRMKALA
Protein kinase 7 (PK7), Plasmodium falciparum 3D7 (PF3D7_0213400), sequence (Q7YTF7 1-343): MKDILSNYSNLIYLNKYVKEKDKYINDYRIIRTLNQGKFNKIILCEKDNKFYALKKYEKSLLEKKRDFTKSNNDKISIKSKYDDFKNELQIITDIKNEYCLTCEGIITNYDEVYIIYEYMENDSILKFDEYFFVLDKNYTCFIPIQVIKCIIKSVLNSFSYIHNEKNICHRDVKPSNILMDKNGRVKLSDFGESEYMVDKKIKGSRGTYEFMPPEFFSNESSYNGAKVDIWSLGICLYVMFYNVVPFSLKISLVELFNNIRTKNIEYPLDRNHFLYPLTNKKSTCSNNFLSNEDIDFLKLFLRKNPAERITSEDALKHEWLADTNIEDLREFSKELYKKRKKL

In the case of `COc1cc(NCC(CN)Cc2ccc3c(c2)OCO3)nc2ccccc12` (configuration not stated), the growth inhibition in assay [1] is 6%; in assay [4], 94% (active). The inhibition (usually the change of the read-out against control, counted positive when it falls) in assay [2] is 41%; in assay [3] it was 0%. Besides, the result in assay [5], in assay [6], in assay [7] and in assay [8] was inactive.

`Cc1cc(NCCC(=O)Nc2ccccc2)nc(NCc2ccccc2C)n1`: the growth inhibition was 57% (active) in assay [1] and 100% (active) in assay [4]. The inhibition in assay [2] was 6%; in assay [3] it was -1%. For the same compound, the outcome in assay [5], in assay [6], in assay [7] and in assay [8] was inactive.

As to `CN1CCN(c2cccc(NC(=O)c3ccc(-c4ccc(C#N)cc4)cc3)c2)CC1`, the growth inhibition in assay [1] is 7%; in assay [4], 84% (active). Moreover, the values for the inhibition in assay [2] and in assay [3] were 31% and 2%, respectively. Also, the result in assay [5], in assay [6], in assay [7] and in assay [8] was inactive.

`O=C(/C=C/c1ccc(Cl)c(Cl)c1)N1CCC(CN2CCC(c3nc4ccccc4n3CCCO)CC2)CC1`: the growth inhibition is -4% in assay [1] and 96% (active) in assay [4]. The inhibition was 60% (active) in assay [2] and -8% in assay [3]. In addition, the result in assay [5], in assay [6], in assay [7] and in assay [8] was inactive.

With `Cc1noc(C)c1CN1CCCN(c2ccc3c(c2)CCN(Cc2ccc(-c4ncc[nH]4)cc2)CC3)CC1`, the growth inhibition in assay [1] is 39%; in assay [4], 98% (active). In addition, the values for the inhibition in assay [2] and in assay [3] were 1% and 2%, respectively. Further, the outcome in assay [5], in assay [6], in assay [7] and in assay [8] was inactive.

`Nc1nc(N)c2c(ccn2Cc2cc3c(cc2Cl)OCO3)n1`: the growth inhibition in assay [1] is 11%; in assay [4], 98% (active). Further, the figures for the inhibition in assay [2] and in assay [3] were 67% (active) and -3%, respectively. For the same compound, the outcome in assay [5], in assay [6], in assay [7] and in assay [8] was inactive.

For the compound `CCC(Cc1cnc2nc(N)nc(N)c2n1)c1ccc(C(=O)O)cc1` (configuration not stated), the growth inhibition in assay [1] was -2%; in assay [4], 93% (active). Further, the inhibition is 15% in assay [2] and -2% in assay [3]. Moreover, the result in assay [5], in assay [6], in assay [7] and in assay [8] was inactive.

As to `CS(=O)(=O)CCNCc1nc(-c2ccc3c(Nc4ccc(Cl)cc4F)ccnc3c2)cs1`, the growth inhibition in assay [1] was 28%; in assay [4], 88% (active). The inhibition is 19% in assay [2] and 1% in assay [3]. In addition, the outcome in assay [5], in assay [6], in assay [7] and in assay [8] was inactive.

With `Nc1ncnc2c1ncn2C(CO)Cc1ccc(O)cc1` (configuration not stated), the growth inhibition in assay [1] was 0%; in assay [4], 93% (active). Further, the inhibition in assay [2] is -5%; in assay [3], -2%. Further, the outcome in assay [5], in assay [6], in assay [7] and in assay [8] was inactive.

`COc1ccc(-c2ccc(NC(=O)c3ccc(C#N)cc3)c(F)c2)cc1CN(C)CCN(C)C`: the growth inhibition was 0% in assay [1] and 88% (active) in assay [4]. For the same compound, the inhibition in assay [2] is 24%; in assay [3], -4%. Besides, the result in assay [5], in assay [6], in assay [7] and in assay [8] was inactive.

For `CN1CCC(C(=O)Nc2ccc(-c3ccc(-c4nc5ccccc5[nH]4)cc3)cc2)CC1`, the figures for the growth inhibition in assay [1] and in assay [4] were 94% (active) and 101% (active), respectively. Moreover, the inhibition was 28% in assay [2] and 5% in assay [3]. Moreover, the outcome in assay [5], in assay [6], in assay [7] and in assay [8] was inactive.

With `CC(C)CC(C)NC(=O)C1Cc2c([nH]c3ccc(F)cc23)C2(CCN(Cc3ccccc3)CC2)N1` (configuration not stated), the growth inhibition was 49% in assay [1] and 97% (active) in assay [4]. The figures for the inhibition in assay [2] and in assay [3] were 18% and 7%, respectively. The outcome in assay [5], in assay [6], in assay [7] and in assay [8] was inactive.

Consider `COc1cc(NC(=O)c2cccc([N+](=O)[O-])c2)cc(S(=O)(=O)c2ccc(Cl)cc2)c1`, for which the growth inhibition in assay [1] is 23%; in assay [4], 88% (active). Moreover, the inhibition in assay [2] is -12%; in assay [3], -3%. Besides, the result in assay [5], in assay [6], in assay [7] and in assay [8] was inactive.

Take `COc1cc(-c2nc3c4ccccc4c4ccccc4c3[nH]2)cc(OC)c1OC`: the growth inhibition is 10% in assay [1] and 90% (active) in assay [4]. Besides, the figures for the inhibition in assay [2] and in assay [3] were 4% and 5%, respectively. Moreover, the result in assay [5], in assay [6], in assay [7] and in assay [8] was inactive.

Regarding `CCCN(CCCCNC(=O)c1ccc(-c2cccnc2)cc1)C1CCc2c(O)cccc2C1` (configuration not stated), the growth inhibition in assay [1] was 16%; in assay [4] it was 87% (active). Also, the inhibition in assay [2] is -1%; in assay [3] it was 0%. Further, the result in assay [5], in assay [6], in assay [7] and in assay [8] was inactive.

As for `COCCOc1nc(N)nc2ncc(Cc3cc(OC)ccc3OC)c(C)c12`, the growth inhibition is 0% in assay [1] and 96% (active) in assay [4]. Also, the inhibition in assay [2] is 61% (active); in assay [3], -5%. Moreover, the outcome in assay [5], in assay [6], in assay [7] and in assay [8] was inactive.

As for `CS(=O)(=O)c1ccc(-c2cc(C(F)(F)F)nc(N[C@@H]3CCCC[C@H]3OCc3ccccc3)n2)cc1`, the growth inhibition is 99% (active) in assay [1] and 100% (active) in assay [4]. The results for the inhibition in assay [2] and in assay [3] were 8% and 5%, respectively. Besides, the result in assay [5], in assay [6], in assay [7] and in assay [8] was inactive.

As for `Cc1c(C)c2c(c(C)c1O)CC[C@@](C)(C(=O)N1CCC(CCN3CCC(c4c[nH]c5ccccc45)CC3)CC1)O2`, the growth inhibition in assay [1] was 91% (active); in assay [4], 98% (active). Besides, the inhibition in assay [2] is 37%; in assay [3], 6%. Also, the result in assay [5], in assay [6], in assay [7] and in assay [8] was inactive.

Turning to `Cc1cc(Br)cnc1CCCCNc1cc(=O)c2ccccc2[nH]1`, the growth inhibition in assay [1] was 64% (active); in assay [4] it was 91% (active). For the same compound, the inhibition in assay [2] and in assay [3] was -1% each time. The result in assay [5], in assay [6], in assay [7] and in assay [8] was inactive.
